“And” between values parts separate entries of the source, which are not always exact repeats. Equal entries are not always repeated. Results filed as inconclusive are left out. Where a call stands in place of a potency, no number is given. Some compounds were tested as several samples or in several runs, with calls that do not always agree. The source made the active and inactive calls. Unless noted, calls come from the whole dose curve; as a rule, active = well fitted curve in the direction sought with a large enough effect in the repeat runs; inconclusive = weak or mixed curves; inactive = no such curve, though single readings can be large; an effect the other way counts as inactive or inconclusive.
Columns and labels:
[1] = qHTS assay to identify small molecule agonists of the androgen receptor (AR) signaling pathway in the presence of an antagonist - cell viability counter screen (AID 1259379); note: nearly all actives have a fitted effect of over 25% in size; note: potency is the fitted concentration of half-maximal effect
How it was run: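 MDA-kb2 cells (MMTV-luciferase, AR/GR), 3,000/well, 5 h attachment, then 3.0 µM nilutamide (final) and compounds at 15 concentrations. Viability by CellTiter-Fluor fluorescence after 16 h at 37 °C, 0% CO2, in the reporter wells.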

[2] = qHTS assay to identify small molecule agonists of the estrogen receptor beta (ER-beta) signaling pathway - cell viability counter screen (AID 1259380); note: nearly all actives have a fitted effect of over 30% in size; note: potency is the fitted concentration of half-maximal effect
How it was run: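 ER-beta-UAS-bla HEK293T cells in medium with 2% charcoal-stripped FBS, pre-incubated 6 hr, then treated 16 hr at 37C. Cytotoxicity read in the same wells by CellTiter-Glo luminescence after 30 min at room temperature.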

[3] = qHTS assay to identify small molecule antagonists of the estrogen receptor beta (ER-beta) signaling pathway - cell viability counter screen (AID 1259382); note: nearly all actives have a fitted effect of over 55% in size; note: potency is the fitted concentration of half-maximal effect
How it was run: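 ER-beta-UAS-bla HEK293T cells in 2% charcoal-stripped FBS medium, treated with compound plus 1 nM 17-beta-estradiol for 16 h at 37C. Viability read by CellTiter-Glo luminescence after 30 min at room temperature in the same wells.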

[4] = target: Thyrotropin receptor (Homo sapiens) (UniProt P16473); assay: qHTS assay to identify small molecule antagonists of the thyroid stimulating hormone receptor (TSHR) signaling pathway (AID 1259385; calls by dose curve; note: nearly all actives have a fitted effect of over 20% in size; note: potency is the fitted concentration of half-maximal effect)
How it was run: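 TSHR-HEK293 cells were plated and held 18 h at 37C/5% CO2, then given compound plus Ro20-1724 and stimulated with TSH at 1.5 ng/mL final. After 30 min at room temperature, cAMP was detected with cAMP-d2/anti-cAMP-cryptate (1 h) by fluorescence.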

[5] = qHTS assay to identify small molecule agonists of the estrogen receptor alpha (ER-alpha) signaling pathway in the presence of an antagonist - cell viability counter screen (AID 1259386);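 note: cells exposed to compounds for 22 h at 37 °C before the viability read; nearly all actives have a fitted effect of over 30% in size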; note: potency is the fitted concentration of half-maximal effect
How it was run: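 Cell viability in VM7Luc4E2 cells (endogenous full-length ER-alpha) measured by CellTiter-Fluor fluorescence in the same wells as the luciferase screen. Cells pre-cultured 5 days in charcoal-stripped serum, then treated 22 h with compounds at 15 concentrations plus 10.0nM ICI-182,780.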

[6] = target: Progesterone receptor (Homo sapiens) (UniProt P06401); assay: qHTS assay to identify small molecule agonists of the progesterone receptor (PR) signaling pathway (AID 1346784; calls by dose curve; note: nearly all actives have a fitted effect of over 30% in size)
How it was run: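 PR-UAS-bla HEK 293T cells (beta-lactamase reporter under UAS) in 2% charcoal-stripped FBS, dosed with 23 nL compound after 6 hr, incubated 16hr at 37C. LiveBLAzer B/G FRET substrate added, fluorescence read after 2 hours.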

[7] = qHTS assay to identify small molecule antagonists of the TGF-beta/Smad signaling pathway - cell viability counter screen (AID 1346824); note: nearly all actives have a fitted effect of over 50% in size; note: potency is the fitted concentration of half-maximal effect
How it was run: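 SBE-bla HEK 293T cells were plated overnight at 37 C, then given compounds in DMSO plus TGF-beta1 (added as 0.25 ng/mL solution) for 5 hr. After the bla read, CellTiter-Glo was added to the same wells and luminescence read after 30 min at room temperature.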

[8] = qHTS assay to identify small molecule agonists of the TGF-beta/Smad signaling pathway - cell viability counter screen (AID 1346829); note: nearly all actives have a fitted effect of over 45% in size; note: potency is the fitted concentration of half-maximal effect
How it was run: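 CellTiter-Glo luminescence readout; SBE-bla HEK 293T cells, overnight plating, compound 5 hr at 37 C/5% CO2, then bla substrate 2 hr RT, then CellTiter-Glo 30 min RT.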

[9] = target: Estrogen receptor (Homo sapiens) (UniProt P03372); assay: qHTS assay to identify small molecule agonists of the estrogen receptor alpha (ER-alpha) signaling pathway in the presence of an antagonist (AID 1259383; calls by dose curve; note: top concentration of the series differs between compounds; nearly all actives have a fitted effect of over 15% in size)
How it was run: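 VM7Luc4E2 cells express endogenous full-length ER-alpha with an ERE-luciferase reporter and were hormone-deprived for 5 days. Compounds at 15 concentrations were added with 10.0nM ICI-182,780 for 22hr at 37C. Luminescence was read with ONE-Glo.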

[10] = target: Progesterone receptor (Homo sapiens) (UniProt P06401); assay: qHTS assay to identify small molecule antagonists of the progesterone receptor (PR) signaling pathway (AID 1346795; active = well fitted inhibition curve with a large enough effect in the signal ratio in the repeat runs, not every such curve was filed as active; the % refers to the signal ratio; note: potency is the fitted concentration of half-maximal effect)
How it was run: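 PR-UAS-bla HEK293T cells with beta-lactamase reporter under UAS control, in 2% charcoal-stripped FBS, treated with compounds plus 1 nM promegestone (R5020, final) for 16 hr at 37C. Read-out: FRET beta-lactamase substrate fluorescence after 2 hr at room temperature.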

[11] = qHTS assay to identify small molecule antagonists of the progesterone receptor (PR) signaling pathway - cell viability counter screen (AID 1346798); note: nearly all actives have a fitted effect of over 50% in size; note: potency is the fitted concentration of half-maximal effect
How it was run: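 PR-UAS-bla HEK293T cells, 3,000/well in 2% charcoal-stripped FBS medium, dosed with compounds plus R5020 agonist and incubated 16 h at 37C. Viability then measured in the same wells by CellTiter-Glo luminescence after 30 min at RT.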

[12] = qHTS assay to identify small molecule agonists of the progesterone receptor (PR) signaling pathway - cell viability counter screen (AID 1346799; calls by dose curve; note: nearly all actives have a fitted effect of over 45% in size; note: potency is the fitted concentration of half-maximal effect)
How it was run: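 Counter screen in the PR-UAS-bla HEK293T wells (2% charcoal-stripped FBS, 16 h compound exposure at 37 C) after the bla read. CellTiter-Glo added, 30 min at room temperature, luminescence read as cell viability.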

[13] = qHTS assay to identify small molecule agonists of the TGF-beta/Smad signaling pathway (AID 1346859; active = well fitted activation curve with a large enough effect in the signal ratio in the repeat runs, not every such curve was filed as active; the % refers to the signal ratio; note: series mostly up to about 77 µM)
How it was run: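 SBE-bla HEK293T cells plated overnight, then compound exposure for 5 h at 37 C. Beta-lactamase reporter read with LiveBLAzer B/G FRET substrate after 2 h at room temperature, fluorescence at 405 nm excitation, 460/530 nm emission.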

[14] = target: Thyrotropin-releasing hormone receptor (Homo sapiens) (UniProt P34981); assay: qHTS assay to identify small molecule antagonists of the thyrotropin-releasing hormone receptor (TRHR) signaling pathway (AID 1346877; active = well fitted inhibition curve with a large enough effect in the repeat runs, not every such curve was filed as active; note: series mostly up to about 51 µM)
How it was run: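 TRHR-expressing HEK293 cells loaded with calcium dye for 2 h at 37 C; compounds pre-incubated 5 min at room temperature before TRH challenge at 1 nM final. Intracellular calcium fluorescence read kinetically for 3 min; 15 concentrations in triplicate.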

[15] = target: Thyrotropin-releasing hormone receptor (Homo sapiens) (UniProt P34981); assay: qHTS assay to identify small molecule agonists of the thyrotropin-releasing hormone receptor (TRHR) signaling pathway (AID 1346891; calls by dose curve; note: series mostly up to about 58 µM)
How it was run: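 HEK293 cells expressing TRHR plated 18 h at 37 C/5% CO2, calcium dye-loaded 2 h at 37 C, then compound added (agonist mode); kinetic calcium fluorescence read 3 min at 1 s intervals; 15 concentrations in triplicate.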

[16] = Human pregnane X receptor (PXR) small molecule agonists, qHTS cell viability counter screen (AID 1346977); note: nearly all actives have a fitted effect of over 50% in size; note: potency is the fitted concentration of half-maximal effect
How it was run: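 PXR-Luc HepG2 cells (2,000/well, 5% charcoal-stripped FBS) preincubated 5 hr, then exposed to compounds 24 hr at 37 C. Viability read in the same wells by CellTiter-Fluor fluorescence, reagent added at 23 hr, 1 hr incubation.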

[17] = qHTS assay to identify small molecule agonists or antagonists of the thyroid stimulating hormone receptor (TSHR) signaling pathway - wild type cell line counter screen (AID 1259384; calls by dose curve)
How it was run: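 Wild-type HEK293 cells were plated 18 h at 37 C/5% CO2, pin-dosed with compound plus Ro20-1724 medium, held 30 min at room temperature, then given cAMP-d2 and anti-cAMP-cryptate; fluorescence was read after 1 h. Fifteen concentrations, triplicate.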

[18] = target: Androgen receptor (Homo sapiens) (UniProt P10275); assay: qHTS assay to identify small molecule agonists of the androgen receptor (AR) signaling pathway in the presence of an antagonist (AID 1259381; calls by dose curve; note: nearly all actives have a fitted effect of over 15% in size)
How it was run: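 MDA-kb2 cells carrying MMTV-luciferase (AR/GR responsive), 3,000 cells/well, co-treated with 3.0 uM nilutamide final. Compounds at 15 concentrations, 16 hr at 37C without CO2. Luciferase luminescence read after 30 min with ONE-Glo.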

Sequence of Progesterone receptor (Homo sapiens) (P06401 whole entry, looked up): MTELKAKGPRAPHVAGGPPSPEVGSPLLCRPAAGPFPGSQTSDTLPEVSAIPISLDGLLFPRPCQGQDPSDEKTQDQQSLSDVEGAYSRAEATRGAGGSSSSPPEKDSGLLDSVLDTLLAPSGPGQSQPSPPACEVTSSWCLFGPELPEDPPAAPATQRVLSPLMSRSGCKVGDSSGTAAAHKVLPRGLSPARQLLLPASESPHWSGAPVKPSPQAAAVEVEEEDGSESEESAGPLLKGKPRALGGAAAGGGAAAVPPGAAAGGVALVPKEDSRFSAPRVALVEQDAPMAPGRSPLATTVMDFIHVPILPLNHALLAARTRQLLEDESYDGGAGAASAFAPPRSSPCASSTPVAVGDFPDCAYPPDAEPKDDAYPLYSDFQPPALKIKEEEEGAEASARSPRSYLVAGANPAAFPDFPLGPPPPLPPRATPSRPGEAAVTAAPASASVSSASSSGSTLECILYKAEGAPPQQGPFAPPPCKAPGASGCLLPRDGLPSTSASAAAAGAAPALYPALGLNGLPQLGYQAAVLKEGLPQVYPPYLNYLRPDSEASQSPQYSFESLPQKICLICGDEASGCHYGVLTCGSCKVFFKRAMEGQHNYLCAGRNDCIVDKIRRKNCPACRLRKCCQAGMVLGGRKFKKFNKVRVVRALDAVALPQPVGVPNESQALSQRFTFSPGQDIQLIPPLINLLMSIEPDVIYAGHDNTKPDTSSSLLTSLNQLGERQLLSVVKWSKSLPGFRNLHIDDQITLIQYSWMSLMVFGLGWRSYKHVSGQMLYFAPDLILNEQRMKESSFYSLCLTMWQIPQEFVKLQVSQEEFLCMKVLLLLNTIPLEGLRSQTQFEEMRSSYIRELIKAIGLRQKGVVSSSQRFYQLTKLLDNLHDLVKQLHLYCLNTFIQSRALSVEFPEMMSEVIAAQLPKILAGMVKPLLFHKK
Sequence of Thyrotropin receptor (Homo sapiens) (P16473 whole entry, looked up): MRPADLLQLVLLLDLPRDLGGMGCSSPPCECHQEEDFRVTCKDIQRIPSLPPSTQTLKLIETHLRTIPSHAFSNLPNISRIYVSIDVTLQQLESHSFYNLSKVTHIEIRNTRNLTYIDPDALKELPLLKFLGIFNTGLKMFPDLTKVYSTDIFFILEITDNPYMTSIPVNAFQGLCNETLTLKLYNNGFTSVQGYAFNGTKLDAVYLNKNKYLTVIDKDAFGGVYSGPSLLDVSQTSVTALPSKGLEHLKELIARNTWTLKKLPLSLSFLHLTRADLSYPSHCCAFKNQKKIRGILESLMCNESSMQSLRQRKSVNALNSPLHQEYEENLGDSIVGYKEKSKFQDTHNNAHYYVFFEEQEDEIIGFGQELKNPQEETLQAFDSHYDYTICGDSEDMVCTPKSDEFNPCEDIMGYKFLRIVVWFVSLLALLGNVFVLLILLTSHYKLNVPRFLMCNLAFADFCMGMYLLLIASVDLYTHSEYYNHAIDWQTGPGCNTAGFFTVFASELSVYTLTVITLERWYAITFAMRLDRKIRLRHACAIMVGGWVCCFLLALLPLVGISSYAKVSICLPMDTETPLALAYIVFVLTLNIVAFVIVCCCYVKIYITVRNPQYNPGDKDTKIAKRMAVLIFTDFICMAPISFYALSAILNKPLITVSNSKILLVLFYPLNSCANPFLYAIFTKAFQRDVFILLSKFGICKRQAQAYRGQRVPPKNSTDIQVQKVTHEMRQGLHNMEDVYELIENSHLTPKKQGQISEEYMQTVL
Sequence of Estrogen receptor (Homo sapiens) (P03372 whole entry, looked up): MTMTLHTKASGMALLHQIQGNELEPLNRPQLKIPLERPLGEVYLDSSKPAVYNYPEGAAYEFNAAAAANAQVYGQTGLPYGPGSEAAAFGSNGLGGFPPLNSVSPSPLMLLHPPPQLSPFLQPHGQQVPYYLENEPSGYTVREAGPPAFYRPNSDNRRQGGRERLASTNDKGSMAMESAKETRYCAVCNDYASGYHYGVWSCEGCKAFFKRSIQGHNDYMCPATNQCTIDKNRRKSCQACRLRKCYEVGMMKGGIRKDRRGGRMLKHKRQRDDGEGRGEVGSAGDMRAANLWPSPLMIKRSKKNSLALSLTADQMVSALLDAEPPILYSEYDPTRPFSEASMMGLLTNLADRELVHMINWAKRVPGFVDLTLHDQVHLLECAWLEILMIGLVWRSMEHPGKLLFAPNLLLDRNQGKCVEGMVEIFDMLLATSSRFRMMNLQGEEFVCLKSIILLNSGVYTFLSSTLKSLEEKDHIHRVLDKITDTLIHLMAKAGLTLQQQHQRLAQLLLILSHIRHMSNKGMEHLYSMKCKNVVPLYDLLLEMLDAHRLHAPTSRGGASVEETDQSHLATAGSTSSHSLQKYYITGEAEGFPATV
Sequence of Thyrotropin-releasing hormone receptor (Homo sapiens) (P34981 whole entry, looked up): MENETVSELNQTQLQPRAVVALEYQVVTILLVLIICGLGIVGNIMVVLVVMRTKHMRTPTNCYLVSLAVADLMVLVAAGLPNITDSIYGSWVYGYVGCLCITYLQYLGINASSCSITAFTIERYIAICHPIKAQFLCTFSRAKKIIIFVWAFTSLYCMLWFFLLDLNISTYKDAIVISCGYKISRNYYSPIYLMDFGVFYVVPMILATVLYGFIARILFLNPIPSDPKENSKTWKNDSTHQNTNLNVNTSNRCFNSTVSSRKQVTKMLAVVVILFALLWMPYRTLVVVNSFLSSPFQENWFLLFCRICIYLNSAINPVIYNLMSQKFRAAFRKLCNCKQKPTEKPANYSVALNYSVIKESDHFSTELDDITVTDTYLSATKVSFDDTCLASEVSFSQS
Sequence of Androgen receptor (Homo sapiens) (P10275 whole entry, looked up): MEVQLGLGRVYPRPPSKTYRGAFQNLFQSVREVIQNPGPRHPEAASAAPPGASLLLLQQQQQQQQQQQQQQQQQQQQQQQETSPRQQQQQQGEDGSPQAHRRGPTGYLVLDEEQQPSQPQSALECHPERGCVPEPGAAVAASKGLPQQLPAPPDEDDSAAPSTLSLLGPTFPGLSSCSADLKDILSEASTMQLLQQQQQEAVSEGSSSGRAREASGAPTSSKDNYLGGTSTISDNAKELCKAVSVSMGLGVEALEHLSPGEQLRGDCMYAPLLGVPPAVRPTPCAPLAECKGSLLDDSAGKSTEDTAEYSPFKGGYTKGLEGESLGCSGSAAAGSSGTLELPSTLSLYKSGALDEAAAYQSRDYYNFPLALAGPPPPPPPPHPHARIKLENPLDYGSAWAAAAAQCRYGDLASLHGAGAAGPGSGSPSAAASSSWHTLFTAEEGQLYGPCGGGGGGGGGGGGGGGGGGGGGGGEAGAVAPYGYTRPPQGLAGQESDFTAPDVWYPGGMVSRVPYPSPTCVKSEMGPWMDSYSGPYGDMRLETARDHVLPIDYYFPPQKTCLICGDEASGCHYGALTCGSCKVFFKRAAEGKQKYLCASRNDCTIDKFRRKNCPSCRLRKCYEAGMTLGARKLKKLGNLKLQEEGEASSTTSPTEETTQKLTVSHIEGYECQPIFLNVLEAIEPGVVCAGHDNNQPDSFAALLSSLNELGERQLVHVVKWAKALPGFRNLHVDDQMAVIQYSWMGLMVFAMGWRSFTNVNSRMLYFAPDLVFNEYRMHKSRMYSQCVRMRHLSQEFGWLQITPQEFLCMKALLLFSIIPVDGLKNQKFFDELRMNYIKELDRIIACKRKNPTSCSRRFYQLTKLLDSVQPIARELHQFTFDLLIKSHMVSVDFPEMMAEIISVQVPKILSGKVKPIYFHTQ

Row | Structure (SMILES) | Potency [1] | Potency [2] | Potency [3] | Potency [4] | Potency [5] | Potency [6] | Potency [7] | Potency [8] | Potency [9] | Potency [10] | Potency [11] | Potency [12] | outcome [13] | Potency [14] | Potency [15] | Potency [16] | outcome [17] | Potency [18]
1 | Cn1cc(C2=C(c3cn(C4CCN(Cc5ccccn5)CC4)c4ccccc34)C(=O)NC2=O)c2ccccc21 | 11.9 µM (active) | inactive | inactive | inactive | inactive | inactive | inactive | inactive | – | – | – | – | – | – | – | – | – | –
2 | CCCCCCCCCBr | inactive | inactive | inactive | inactive | – | inactive | inactive | inactive | inactive | inactive | inactive | inactive | inactive | inactive | inactive | inactive | – | –
3 | CCC[CH2][Sn]([CH2]CCC)([CH2]CCC)[O]C(=O)c1ccccc1 | 1.72 µM (active) | 1.54 µM (active) | 1.93 µM (active) | 17.2 µM (active) | 10.9 µM (active) | – | 3.47 µM (active) | 2.45 µM (active) | inactive | – | 2.17 µM (active) | 2.43 µM (active) | – | – | – | 1.22 µM (active) | – | –
4 | CCS(=O)(=O)c1cccnc1S(=O)(=O)NC(=O)Nc1nc(OC)cc(OC)n1 | inactive | inactive | inactive | inactive | – | inactive | inactive | inactive | – | inactive | inactive | inactive | inactive | inactive | inactive | inactive | inactive | –
5 | CC(C)N1C(=O)N(c2ccccc2)CSC1=NC(C)(C)C | inactive | – | – | – | inactive | inactive | inactive | inactive | inactive | 17.2 µM (active) | – | – | inactive | inactive | inactive | – | inactive | inactive
6 | CC(=O)[O-].CC(=O)[O-].[Hg+2] | 10.9 µM (active) | 3.06 µM (active) | 6.11 µM (active) | – | 21.7 µM (active) | – | 13.8 µM (active) | 24.5 µM (active) | – | – | 1.37 µM (active) | 3.44 µM (active) | – | – | – | 6.11 µM (active) | – | –
7 | CC(C)(c1ccc(O)c(-c2ccccc2)c1)c1ccc(O)c(-c2ccccc2)c1 | 54.5 µM (active) | – | 27.3 µM (active) | – | 61.1 µM (active) | – | – | 34.7 µM (active) | inactive | – | – | 30.6 µM (active) | – | inactive | inactive | 30.6 µM (active) | – | inactive
8 | CCCCOCN(C(=O)CCl)c1c(CC)cccc1CC | inactive | – | inactive | 61.1 µM (active) | inactive | inactive | inactive | inactive | inactive | – | inactive | – | – | – | – | – | inactive | inactive
9 | O=C(O)C1C2CCC(O2)C1C(=O)O (stereo unspecified) | inactive | inactive | inactive | inactive | – | inactive | inactive | inactive | – | – | – | – | inactive | inactive | inactive | – | inactive | –
10 | CC(=[OH+])/C=C(/C)[O-].CC(=[OH+])/C=C(\C)[O-].CC(=[OH+])/C=C(\C)[O-].[Fe] | inactive | inactive | inactive | – | inactive | inactive | inactive | inactive | inactive | – | inactive | inactive | inactive | – | – | inactive | – | –
11 | CN(C)C(=S)S | inactive | 5.56 µM (active) and 1.21 µM (active) and 12.2 µM (active) | 12.4 µM (active) | – | inactive | – | inactive | inactive | – | – | 15.7 µM (active) and 17.2 µM (active) | inactive and 13.7 µM (active) | inactive | – | – | 15.8 µM (active) and 12.1 µM (active) and 15.4 µM (active) | – | –
12 | O=[N+]([O-])c1cc([N+](=O)[O-])c2ccccc2c1 | inactive | – | inactive | inactive | – | inactive | inactive | – | – | – | – | – | – | inactive | inactive | – | inactive | inactive
13 | COP(N)(=S)OC | inactive | – | inactive | inactive | inactive | inactive | inactive | inactive | inactive | inactive | inactive | inactive | inactive | – | – | inactive | – | inactive
14 | CCOP(=O)(NC(C)C)Oc1ccc(SC)c(C)c1 (stereo unspecified) | inactive | – | inactive | – | inactive | inactive | inactive | inactive | – | – | – | – | inactive | inactive | inactive | inactive | inactive | inactive
15 | Oc1ccccc1Br | inactive | inactive | inactive | – | inactive | inactive | inactive | inactive | inactive | – | inactive | inactive | inactive | – | – | inactive | – | –

From PubChem BioAssay (Tox21)
